# According to PubChem BioAssay:
# A number with no mark means an inactive call.
# Assay: JC-1 mitochondrial signal, unstimulated adipocytes – cell-based, JC-1 fluorescence, 3T3-L1 adipocytes, 24 h, 100 nL compound, profiling panel (AID 1168); note: test concentration not given here
# Settings: JC-1 mitochondrial fluorescence, higher = more signal, called active from +8 up or from −8 down
row,SMILES,z-score
1,Cc1ccc(N2C(=O)c3ccccc3[C@@H](C(=O)NC3CC3)[C@@H]2c2ccc(CO)cc2)nc1,-0.289
2,CCCCC(CC)C(O)C1C=CC2C(=O)N(Cc3ccccc3)C(=O)C2N1n1cnnc1 (stereo unspecified),-1.48
3,C[C@H]1NC(=O)[C@@]23C(=O)N[C@@H](Cc4ccccc4)C2[C@H](C)[C@@]2(C)O[C@H]2C3/C=C/C/C=C\CNC(=O)[C@@H]2CCCN2C1=O (stereo partly specified),0.0802
4,CC(=O)n1cc(C(O)C2C=CC3C(=O)N(c4ccccc4)C(=O)C3N2Nc2ccc([N+](=O)[O-])cc2)c2ccccc21 (stereo unspecified),-1.2
5,C[C@@]1([C@@H](NC(=O)c2ccc(-c3ccccc3)cc2)c2ccc(Cl)cc2)C[C@H]1C1CCCCC1,-1.07
6,C=CCNC(=O)[C@@H]1[C@H]2C(=O)O[C@H](c3ccccc3)[C@H](c3ccccc3)N2[C@H](c2ccc(O)cc2)[C@@]12C(=O)Nc1ccc(C#CCNC(N)=O)cc12,-1.07
7,C=C(/C(=C/C[C@H](OC(C)=O)c1ccccc1OCCO)c1cnc2ccccc2c1)C(C)C,-1.34
8,COc1ccc(/C=C/C=O)cc1,0.754
9,COCCOC(=O)N1C(=O)[C@@]2(c3cc(C#Cc4ccc(OC)cc4)ccc31)[C@H](c1ccc(OCCO)cc1)N1[C@H](c3ccccc3)[C@H](c3ccccc3)OC(=O)[C@H]1[C@@H]2C(=O)N1CCN(c2ncccn2)CC1,2.18
10,COc1ccc(CCNC(=O)[C@@]2(Sc3ccc(C)cc3)CC(=O)N(C3Cc4ccccc4C3)[C@@H]2c2ccc(CO)cc2I)cc1,-0.279
11,COc1ccc([Si](C)(C)[C@@H]2[C@@H](CC(=O)N3CCC[C@H]3CO)O[C@]3(C(=O)N(c4ccccc4)c4ccccc43)[C@H]2C)cc1,-0.181
12,COc1ccc(C#Cc2ccc3c(c2)[C@]2(C(=O)N3)[C@H](C(=O)NC[C@H](O)c3ccccc3)[C@H]3C(=O)O[C@H](c4ccccc4)[C@H](c4ccccc4)N3[C@@H]2c2ccc(O)cc2)cc1,-0.523
13,CC(C)C[C@@H]1NC(=O)[C@@H]2C[C@H](C(=O)O)[C@H](c3cccc(OCCO)c3)N2C1=O,-0.531
14,CC#CC(=O)Oc1ccccc1C=CC(=O)OCC,0.161
15,CO[C@H]1O[C@H](CO)[C@@H](OC(=O)Nc2ccccc2)[C@H](OC(=O)Nc2ccccc2)[C@@H]1OC(=O)Nc1ccccc1,0.348
16,COCCOC(=O)N1C(=O)[C@@]2(c3ccccc31)[C@H](C(=O)N1CCc3cc(OC)c(OC)cc3C1)[C@H]1C(=O)O[C@H](c3ccccc3)[C@H](c3ccccc3)N1[C@@H]2c1ccc(OCCO)cc1,0.139
17,O=C1N(Cc2ccccc2)c2ccccc2[C@@H]2OC(c3ccc(OCCCO)cc3)=N[C@]12CCS(=O)(=O)c1ccccc1,1.86
18,C=C(CCCC)C(=O)CC[C@@H](OC(=O)c1ccccc1-c1ccccc1C(=O)O)c1ccc(OCCO)cc1,-1.03

row,SMILES,z-score
1,NC(=O)N1C(=O)C2C(C1=O)C1C=C(c3ccc(CO)cc3)C2C(c2cccs2)N1Cc1cccc(OC(F)(F)F)c1 (stereo unspecified),0.863
2,COc1ccc([C@H]2OC[C@@H]3C[C@@H](Cc4ccccc4)C(=O)N32)cc1,-0.0784
3,NC(=O)NCC#Cc1ccc2c(c1)[C@]1(C(=O)N2)[C@H](c2ccccc2OCCO)N2[C@H](c3ccccc3)[C@H](c3ccccc3)OC(=O)[C@H]2[C@@H]1C(=O)Nc1nc2ccccc2s1,2.99
4,COc1ccc(C(=O)Nc2ccc(CN3C(=O)[C@]4(O[C@H](CCO)[C@@H]([Si](C)(C)c5ccc(OC)cc5)[C@@H]4C)c4ccccc43)cc2)cc1,1.36
5,C#C[C@H](O[Si](C#Cc1ccc(Oc2ccccc2)cc1)(C(C)C)C(C)C)c1ccccc1,-0.805
6,COc1ccc([Si](C)(C)[C@H]2[C@H](CCO)O[C@@]3(C(=O)N(Cc4ccc(N(C=O)c5ccccc5)cc4)c4ccccc43)[C@@H]2C)cc1,-0.393
7,CC(=O)NCCCC[C@@H]1NC(=O)[C@H]2C[C@@H](C(=O)NCCCCCCNC(=O)CS)[C@@H](c3ccc(O)cc3)N2C1=O,0.184
8,C=CCNC(=O)[C@H]1[C@@H]2C(=O)O[C@@H](c3ccccc3)[C@@H](c3ccccc3)N2[C@@H](c2ccccc2OCCO)[C@]12C(=O)Nc1ccc(C#CCCO)cc12,-0.936
9,O=C1O[C@@H](c2ccccc2)[C@@H](c2ccccc2)N2[C@@H](c3ccccc3OCCO)[C@]3(C(=O)Nc4ccc(C#CC5=CCCCC5)cc43)[C@@H](C(=O)N3CCCCCCC3)[C@H]12,-1.85
10,C=C[C@@H](COC(=O)OC(C)(C)C)N(Cc1ccc(OC)cc1)S(=O)(=O)c1ccc(Br)cc1,-0.239
11,C=C(/C(=C/C[C@H](OC(C)=O)c1ccc(CO)o1)c1cc(C(=O)OC)ccc1OC)C(C)C,1.13
12,COc1ccc(CCNC(=O)[C@@]2(Sc3ccc(C)cc3)CC(=O)N(C(C)C)[C@@H]2c2ccc(CO)cc2I)cc1,-0.139
13,COc1ccc(CCNC(=O)[C@@]2(C)c3ccccc3C(=O)N(C(C)C)[C@H]2c2ccc(CO)cc2)cc1,0.169
14,CC(C)N1C(=O)[C@@]2(Cc3ccccc31)c1ccccc1C(=O)N(Cc1ccccc1Cl)[C@H]2c1ccc(CO)cc1,0.111
15,C=CCOC(=O)[C@H]1[C@@H]2C(=O)O[C@@H](c3ccccc3)[C@@H](c3ccccc3)N2[C@@H](c2ccc(OCCOC(=O)[C@H]3C[C@H]4C(=O)N[C@@H](CCCCN(C)C)C(=O)N4[C@H]3c3ccc(O)cc3)cc2)[C@]12C(=O)Nc1ccc(I)cc12,-0.623
16,CC(C)OC(=O)C=C1C[C@@H](c2ccccn2)O[C@@H](c2ccccn2)O1,-0.341
17,COC(=O)[C@@]1(Cc2ccc(OC)cc2)[C@H]2c3cc(C(=O)N(C)C)n(CCc4ccccn4)c3C[C@H]2CN1C(=O)c1ccccc1,-1.04
18,COC(=O)[C@@]1(Cc2ccccc2)N=C(c2ccc(OCCCO)cc2)O[C@H]1c1ccccc1,0.294
